Activity calls are given as the source filed them.

In test [1] the test system is Wnt5a (protein binding on small-molecule microarray). Put plainly: Wnt5a binders on small-molecule microarray, primary screen, biophysical, 635/667 nm fluorescence (AID 1142).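 Further: fluorescence read at 667 nm with signal to noise per printed feature.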 Particulars: 635 nm fluorescence, higher = more signal.
Test [2] in a line: cell viability in Huh7 cells, primary screen, cytotoxicity control for HCV replication inhibitor project, CellTiter-Glo luminescence, basal, 48 h (AID 1143).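 Further: Huh7 hepatoma cells carrying a hepatitis C replication reporter with no stimulus; test concentration not given here.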 Particulars: Huh7 HCV replicon, higher = more signal, called active from +8 up or from −8 down. A general note: In ATP-based viability assays light output follows the ATP content of the culture.
Test [3] can be described thus: CREB reporter modulators without forskolin, primary screen, cell-based, PC12, CRE-LacZ reporter, unstimulated (AID 1145). The conditions noted are these: no forskolin, luminescence, 4.5 h, higher = more signal, called active from +8 up or from −8 down.
Test [4] can be described thus: CREB reporter modulators under forskolin, primary screen, cell-based, PC12, CRE-LacZ reporter, forskolin-stimulated (AID 1146).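 Further: PC12 cells with 6xCRE LacZ reporter stimulated by forskolin 10 µM; beta-galactosidase reporter signal reflecting CREB driven transcription.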 The conditions noted are these: luminescence, 4.5 h, higher = more signal, called active from +8 up or from −8 down.
Test [5] addresses Streptavidin (Streptomyces avidinii) (UniProt P22629). As to the kind of experiment: streptavidin binders on small-molecule microarray, primary screen, artefact control for SMM compound annotation, biophysical, 635/667 nm fluorescence (AID 1147).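 Further: signal reflects streptavidin binding to arrayed compounds as a control protein.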 Particulars: streptavidin binding, higher = more signal.
Test [6] in a line: small-molecule binders of probe aInhba, primary screen, biochemical, small-molecule microarray, 635/667 nm fluorescence (AID 1148).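 Further: score merges 667nm spot fluorescence with signal-to-noise for antibody binding to printed compounds.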 The conditions noted are these: higher = more signal.
Test [7] has as its target Torsin-1A (Homo sapiens) (UniProt O14656). Put plainly: torsin A binders from cell lysate, primary screen, small-molecule microarray, wild-type, 635/667 nm (AID 1149). The conditions noted are these: COS7 hTOR1A-WT lysate, 635 nm fluorescence, higher = more signal.
Test [8] shares this target. Put plainly: small-molecule binders of mutant TOR1A in lysate, primary screen, cell lysate, small-molecule microarray, COS7 lysate, 635/667 nm fluorescence (AID 1150).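 Further: score pools 667 nm emission and signal to noise measuring lysate protein binding.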 The conditions noted are these: COS7 hTOR1A mutant lysate, 635 nm fluorescence, higher = more signal.
Test [9] relates to Sonic hedgehog protein (Shh). Put plainly: small-molecule binders of Shh protein, primary screen, biochemical, small-molecule microarray, 635/667 nm fluorescence (AID 1151).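 Further: Shh protein binding to compounds spotted on small-molecule microarray slides; score combines spot fluorescence intensity with signal-to-noise across triplicate slides.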 The conditions noted are these: small-molecule microarray binding, 635 nm fluorescence; higher = more signal.

Sequence of Torsin-1A (Homo sapiens) (O14656 whole entry, looked up): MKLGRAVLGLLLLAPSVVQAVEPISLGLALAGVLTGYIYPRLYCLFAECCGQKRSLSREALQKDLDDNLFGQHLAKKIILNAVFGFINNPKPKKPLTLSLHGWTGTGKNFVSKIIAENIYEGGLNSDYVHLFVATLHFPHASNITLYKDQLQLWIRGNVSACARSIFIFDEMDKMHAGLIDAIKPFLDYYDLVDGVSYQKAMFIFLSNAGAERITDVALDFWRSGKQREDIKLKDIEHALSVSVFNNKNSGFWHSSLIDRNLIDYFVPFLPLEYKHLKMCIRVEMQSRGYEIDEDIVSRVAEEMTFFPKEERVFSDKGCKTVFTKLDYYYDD
Sequence of Streptavidin (Streptomyces avidinii) (P22629 whole entry, looked up): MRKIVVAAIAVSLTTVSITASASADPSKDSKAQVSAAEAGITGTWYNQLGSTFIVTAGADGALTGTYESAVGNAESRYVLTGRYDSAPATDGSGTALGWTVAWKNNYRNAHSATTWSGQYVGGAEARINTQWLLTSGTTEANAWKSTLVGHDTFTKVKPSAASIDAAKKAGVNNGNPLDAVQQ

As to `CN(C)C(=O)[C@@]1(Cc2ccccc2N=[N+]=[N-])N=C(c2ccc(OCCCO)cc2)O[C@H]1c1ccccc1CN=[N+]=[N-]`, the composite z-score in [1] turned out to be 0.549; in [5], 1.41; in [6], 0.372; in test [7], 0.477; in test [8] it was 1.24; in test [9], 0.397. Moreover, the z-score in test [2] is -3.09 (inactive); in [3], 1.65 (inactive); in test [4] it was -1.39 (inactive).

`CO[C@H]1COC(=O)[C@H](C)NC(=O)CC=C[C@@H](C)[C@H](NS(=O)(=O)c2ccc(C)cc2)COC(=O)[C@@H](OCc2ccccc2)C=C[C@@H]1C`: the composite z-score in test [1] was 0.0746; in [5], -0.25; in test [6], -0.261; in [7], 0.196; in [8] it was 0.316; in test [9], 0.96. Also, the z-score in [2] is 0.0974 (inactive); in test [3] it was 1.06 (inactive); in test [4], -0.594 (inactive).

Take `C=C(/C(=C/C[C@@H](OC(=O)c1ccncc1)c1ccc(CO)o1)c1cnc2ccccc2c1)C(C)C`: the composite z-score in test [1] is 0.117; in test [5], 1.72; in [6], 0.0464; in [7], 0.165; in test [8], 0.475; in [9], 1.15. Moreover, the values for the z-score in test [2], in test [3] and in test [4] were -1.35 (inactive), 2.21 (inactive) and -0.42 (inactive), respectively.

Consider `C[C@@H]1CC[C@H]2C(=O)N3CCC[C@H]3C(=O)N2[C@H]1c1ccc(Br)cc1`, for which the composite z-score in [1] is 0.12; in [5] it was 1.98; in [6], -0.0986; in test [7] it was 0.529; in [8], 0.492; in test [9], -0.0312. Moreover, the z-score in [2] was -0.184 (inactive); in test [3] it was 1.1 (inactive); in test [4], -0.0739 (inactive).

As to `CO[C@H]1COC(=O)[C@H](C)COC(=O)[C@H](Cc2ccccc2)NC(=O)CC=C[C@H]1C`, the composite z-score is 0.265 in test [1]; -0.0705 in test [5]; 0.286 in [6]; 0.715 in test [7]; -0.121 in test [8]; 1.61 in test [9]. The z-score in test [2] was -0.441 (inactive); in [3], 0.707 (inactive); in test [4], -0.872 (inactive).

As for `COCCOC(=O)N1C(=O)[C@@]2(c3cc(C#CCC(C(=O)OC)C(=O)OC)ccc31)[C@H](C(=O)N1CCN(c3ncccn3)CC1)[C@H]1C(=O)O[C@H](c3ccccc3)[C@H](c3ccccc3)N1[C@@H]2c1ccc(O)cc1`, the composite z-score in test [1] is 0.117; in test [5] it was 0.043; in test [6] it was 0.0386; in test [7], 0.143; in test [8] it was 0.731; in test [9], 1.38. The values for the z-score in test [2], in test [3] and in test [4] were -3.81 (inactive), -0.671 (inactive) and -0.784 (inactive), respectively.

Regarding `COCCOC(=O)N1C(=O)[C@@]2(c3cc(C#CC4(O)CCCCCC4)ccc31)[C@H](C(=O)N1CCCCCCC1)[C@H]1C(=O)O[C@H](c3ccccc3)[C@H](c3ccccc3)N1[C@@H]2c1ccc(O)cc1`, the composite z-score in [1] was found to be 0.464; in test [5], 1.16; in [6] it was 1.01; in [7], 1.27; in test [8] it was 0.889; in test [9] it was 1.68. Further, the results for the z-score in test [2], in [3] and in test [4] were -4.34 (inactive), -0.211 (inactive) and -1.68 (inactive), respectively.

With `C=C(COC)/C(=C/C[C@H](OC(C)=O)c1ccc(OCCO)cc1)c1cnc2ccccc2c1`, the composite z-score was 0.248 in test [1]; 0.864 in test [5]; 0.0082 in test [6]; 0.654 in [7]; -0.0171 in [8]; 1.99 in [9]. The z-score is -0.843 (inactive) in test [2], 7.3 (inactive) in test [3] and -0.862 (inactive) in [4].

`NC(=O)NCC#Cc1ccc2c(c1)[C@]1(C(=O)N2)[C@H](C(=O)N2CCCCCCC2)[C@H]2C(=O)O[C@H](c3ccccc3)[C@H](c3ccccc3)N2[C@@H]1c1ccccc1OCCO`: the composite z-score in [1] stood at 1.58; in test [5] it was 3.38; in test [6], 2.01; in [7], 1.73; in test [8], 1.53; in test [9], 0.81. The results for the z-score in test [2], in test [3] and in test [4] were -0.481 (inactive), -0.348 (inactive) and -1.18 (inactive), respectively.

As to `CO[C@@H]1COC(=O)[C@H](C)NC(=O)CC=C[C@@H](C)[C@H](NS(=O)(=O)c2ccc(C)cc2)COC(=O)CC=C[C@@H]1C`, the composite z-score was 0.0543 in test [1]; -0.193 in test [5]; -0.145 in test [6]; 0.56 in [7]; 0.252 in test [8]; 0.0208 in test [9]. The z-score in test [2] is 0.189 (inactive); in [3] it was -0.0234 (inactive); in test [4], -0.445 (inactive).

On to `C=CCN1C(=O)[C@]2(O[C@H](CCn3cc(CCO)nn3)[C@@H]([Si](C)(C)c3ccc(OC)cc3)[C@@H]2C)c2cc(NC(=O)c3ccc(OC)cc3)ccc21`, for which the composite z-score is 0.46 in test [1]; 0.132 in [5]; -0.0598 in test [6]; 1.06 in test [7]; 0.66 in [8]; 1.61 in [9]. Further, the z-score was -4.16 (inactive) in test [2], 7.29 (inactive) in test [3] and -1.63 (inactive) in [4].

On to `O=C1c2ccccc2[C@](Cc2ccccc2I)(C(=O)O)[C@H](c2ccc(CO)cc2)N1C1CCCCC1`, for which the composite z-score is 0.818 in test [1]; 0.947 in test [5]; 0.0676 in [6]; 0.0702 in test [7]; 0.76 in test [8]; 0.636 in test [9]. In addition, the z-score was -4.42 (inactive) in test [2], 0.001 (inactive) in test [3] and -0.298 (inactive) in [4].

`C=CCN(C(=O)C1N(c2ccc(CCO)cc2)C(=O)C2C(C(=O)O)C3C=CC21O3)C(C)(C)C` (stereo not given): the composite z-score in test [1] was -0.505; in test [5] it was -2.01; in test [6] it was -0.227; in test [7] it was -3.07; in test [8], -1.77; in [9], -1.34. Moreover, the results for the z-score in test [2], in test [3] and in test [4] were -1.93 (inactive), -0.623 (inactive) and -0.819 (inactive), respectively.

Turning to `CCN1C(C)=C(C(=O)OC)[C@@H](c2ccccc2)N2C(=O)[C@@]3(C(=O)OC)O[C@@]12[C@@H]1C(=O)CCC[C@@H]13`, the composite z-score in test [1] is 0.365; in [5], -0.213; in test [6], 0.115; in test [7], 0.385; in test [8], 0.353; in test [9] it was 2.02. Further, the z-score in [2] is -0.419 (inactive); in [3] it was 0.462 (inactive); in test [4], -0.51 (inactive).

As for `CC(=O)Nc1ccc([C@H]2[C@H](C)CC[C@H]3C(=O)N4[C@@H](CC[C@@H](C)[C@@H]4c4ccc(NC(C)=O)cc4)C(=O)N32)cc1`, the composite z-score in test [1] turned out to be 0.165; in [5], 0.627; in test [6], 0.0275; in [7], 1.17; in [8] it was 0.283; in test [9], 1.34. Also, the z-score was -0.446 (inactive) in test [2], 3.09 (inactive) in test [3] and -0.876 (inactive) in test [4].

(Values after PubChem BioAssay.)
